Many of the other results were omitted from the sample, so hits are more common in it than they were.
mcGAS RapidFire – blocks mouse cGAS cGAMP production | recombinant mouse cGAS, cGAMP by RapidFire MS | 130,000 tested, 0.18% active | inhibition, % at 12.5 µM;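 active means inhibition of cGAS enzyme activity at or above 60%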;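 further: enzyme stimulated by 45 bp dsDNA with ATP and GTP substrates; cGAMP share of summed cGAMP plus half ATP and half GTP signals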
Target sequence (Q8C6L5 whole entry, looked up): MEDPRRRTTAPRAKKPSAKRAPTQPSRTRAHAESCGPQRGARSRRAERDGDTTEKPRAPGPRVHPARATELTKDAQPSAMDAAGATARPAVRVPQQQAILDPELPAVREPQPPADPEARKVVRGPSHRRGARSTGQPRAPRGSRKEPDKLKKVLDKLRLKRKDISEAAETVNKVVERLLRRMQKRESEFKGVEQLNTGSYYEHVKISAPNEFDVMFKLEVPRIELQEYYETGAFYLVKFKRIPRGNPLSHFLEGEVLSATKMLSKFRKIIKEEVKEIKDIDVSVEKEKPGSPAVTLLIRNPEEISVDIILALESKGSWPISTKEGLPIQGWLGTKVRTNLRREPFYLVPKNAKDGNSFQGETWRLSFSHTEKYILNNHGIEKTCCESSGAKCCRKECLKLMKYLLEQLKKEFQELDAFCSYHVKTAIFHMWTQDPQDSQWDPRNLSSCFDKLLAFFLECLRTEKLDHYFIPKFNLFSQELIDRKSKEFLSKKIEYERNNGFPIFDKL
* hit, by the source's call; ! = not active in a repeat.

SMILES	mcGAS RapidFire
O=C(O)c1cc(O)c2c(O)c3c(O[C@H]4O[C@H](CO)[C@@H](O)[C@H](O)[C@H]4O)cccc3c(-c3c4cc(C(=O)O)cc(O)c4c(O)c4c(O[C@H]5O[C@H](CO)[C@@H](O)[C@H](O)[C@H]5O)cccc34)c2c1	81.6*!
COc1cccc2c1C(=O)c1c(O)c3c(c(O)c1C2=O)C[C@@](O)(C(=O)CO)C[C@@H]3O[C@H]1C[C@H](N)[C@@H](O)[C@H](C)O1	98.3*!
O=C1C=CC2=C3c4cc(O)c(O)cc4CC3(O)COC2=C1O (stereo not drawn)	97.3*
CCn1cc(C(=O)O)c(=O)c2cnc(N3CCCC3)nc21	77.9*
S=c1[nH]nc(-c2ccccc2Cl)o1	-5.2
O=c1c2nnn(-c3ccc(F)cc3)c2ncn1Cc1ccc(F)cc1	5.2
O=c1c(O)cccc2cc(O)c(O)c(O)c12	65.3*
O=C(O)C1CSC(c2cc(Br)c(O)c(Br)c2)N1 (stereo not drawn)	87.4*
CC(C)(C)OC(=O)Nc1ccsc1Br	65.6*!
CC1(C)OCCN2C(=O)OC3(C)CCC1C23C (stereo not drawn)	2.6
COc1ccc(S(=O)(=O)N2CCCOC2CNC(=O)C(=O)NCc2ccccc2F)cc1OC (stereo not drawn)	2.6
c1ccc2c(c1)OCC(c1nn3c(CN4CCOCC4)nnc3s1)O2 (stereo not drawn)	16.3
Cc1ccccc1CC1(CO)CCCN(C(=O)c2ccccc2N(C)C)C1 (stereo not drawn)	90.6*
COC(=O)c1cc(C2CC2)nc2c1c(-c1cccs1)nn2C1CCS(=O)(=O)C1 (stereo not drawn)	-8.0
Cc1cc(N2CCCC(N)C2=O)n(C)n1 (stereo not drawn)	-8.4
O=C(O)C=Cc1ccc([N+](=O)[O-])o1	1.9
Cc1cc2nc3c(=O)[nH]c(=O)nc-3n(C)c2cc1C=O	91.1*
CCCCNC(=O)Nc1ccnn1CCCC	-39.8
CC(C)N1CCC(O)N1C=O (stereo not drawn)	-7.3
O=C(O)c1cc(-c2cc(NCc3cccnc3)nc3[nH]ccc23)cs1	-3.2
Cc1cc(O)ccc1C(=O)O	-0.7
COc1ccccc1OC(C)(C)C(=O)N1CCN(C)C(C(=O)O)C1 (stereo not drawn)	81.9*!
O=C1c2ccccc2C(=O)N1CCSc1n[nH]c(C(F)(F)F)n1	0.9
COCC(=O)N1CCN(c2ncnc3c2nnn3C)CC1	-1.5
COc1ccc(C(C)NCC(O)COc2ccc(Cl)cc2Cl)cc1F (stereo not drawn)	-8.0
SMILES	mcGAS RapidFire
CC(=O)c1ccc2ccccc2c1OC(F)F	-1.6
CC(C)c1nc(NC(=O)c2ccc(CNC(=O)C(C)(C)C)cc2)n[nH]1	76.8*
CCN(CCn1cccn1)C(=O)CC1C(=O)NCCN1Cc1ccccc1C (stereo not drawn)	0.2
CSC1(CNC(=O)N2CCCC2c2cccs2)CCOCC1 (stereo not drawn)	13.6
O=c1c(Cl)c(Cl)cnn1CCOc1ccc(Br)cc1	-3.3
Cc1cc(Cl)ccc1N=Cc1nc(-c2ccccc2Br)oc1O	-12.9
O=C(CSc1nnc(-c2ccccc2)n1-c1ccccc1)N/N=C\c1ccccc1[N+](=O)[O-]	-11.6
CCn1ccnc1CN(C)C(=O)c1[nH]c2c(C)cc(C)cc2c1C	2.2
N#Cc1ccc(S(=O)(=O)NC2CCc3cc(Cl)ccc32)cc1 (stereo not drawn)	0.8
CC(C)(C)OC(=O)Nc1ccncc1C(=O)c1ccccc1	-20.5
Cc1cccnc1C1=NOC(Cc2ccccc2)C(=O)N1CC(=O)c1ccccc1F (stereo not drawn)	9.4
O=C([C@H]1C[C@@H]2C=C[C@H]1C2)N1CCC(CO)(CCc2ccccc2)CC1	-7.2
Cc1nc2c(cc(O)c3ccsc32)s1	-4.9
CC(=O)Nc1nc2nc(C)c(C)c(=O)n2[nH]1	-12.1
Oc1oc(-c2cccc3ccccc23)nc1C=Nc1cccc(F)c1	-5.8
CC1Sc2ccccc2N(Cc2ccc(F)c(Cl)c2)C1=O (stereo not drawn)	24.5
CC(=O)Nc1ccc(CN2C(=O)CON=C2c2ccc(F)cc2)cc1	-11.4
O=C(O)C1=CC(=C(c2ccc(O)c(C(=O)O)c2)c2ccc(O)c(C(=O)O)c2)C=CC1=O	95.4*
CCSc1nnc2c3ccccc3n(C)c2n1	-7.9
N#CCSc1nc(N)c(C#N)c(-c2ccc(O)cc2)c1C#N	-8.7
CC(C)(C)C(=O)NC(=S)NC1=CC2N=C(c3ccncc3)OC2C=C1 (stereo not drawn)	-29.8
CCCc1nc2nc(C)c([N+](=O)[O-])c(=O)n2[nH]1	-6.0
O=C1CCCN1CC1CCCCN1Cc1csc(COc2ccccc2)n1 (stereo not drawn)	-0.6
CCN1C(=O)C(=Cc2cc(C)n(CC(F)(F)F)c2C)SC1=S	-11.3
Cc1nonc1NC(=O)c1cccc(Br)c1C	-1.6
SMILES	mcGAS RapidFire
NC(=O)C1CCN(C(=O)CSc2nnc(N)s2)CC1	14.7
Cc1c(/C=C/c2ccc(Br)cc2F)n[nH]c(=O)c1C#N	16.4
CCC1(O)CC(OC2CC(N(C)C)C(OC3CC(O)C(OC4CCC(=O)C(C)O4)C(C)O3)C(C)O2)c2c(cc3c(c2O)C(=O)c2c(O)cccc2C3=O)C1C(=O)OC (stereo not drawn)	96.6*
CCC(C)[C@H](NC(=O)N1CCCC1)C(=O)Nc1cccc(COC)c1 (stereo partly drawn)	-56.9
CCS(=O)(=O)NCCN1CCC(C)N(Cc2ccccc2)CC1 (stereo not drawn)	-2.4
Cc1cccc(SC2CCN(C(=O)c3ccc4nc(C5CC5)oc4c3)CC2)c1	-1.2
COCCNC(=O)c1cc(N2CCCN(C)CC2)ccn1	-16.4
Nc1nccnc1C(=O)OCc1cc(F)cc2c1OCOC2	-6.4
O=C1CN(c2ccccc2)C(=O)N1Cc1ccc(F)cc1	-7.3
O=C1C2C3C=CC(C3)C2C(=O)N1c1ccccc1 (stereo not drawn)	-3.6
COCCCNC(=O)[C@@H](C)N1Cc2ccc(Nc3ncccn3)nc2C1=O	6.7
O=c1oc2ccc(O)cc2s1	1.0
CC1=NN(CCCc2ccccc2)c2nc3c(c(=O)n(C)c(=O)n3C)n2C1C (stereo not drawn)	1.1
O=C(O)C12CC3CC(CC(C3)C1)C2	-3.1
COc1cccc2c1C(=O)c1c(O)c3c(c(O)c1C2=O)C[C@@](O)(C(C)=O)C[C@@H]3O[C@H]1C[C@H](N)[C@H](O)[C@H](C)O1	90.6*!
O=C1C(=Cc2ccc(-c3ccccc3)cc2)CS(=O)(=O)c2ccc(F)cc21	-1.1
Cc1noc(C)c1CS(=O)(=O)CC(O)c1ccc(F)cc1 (stereo not drawn)	-7.3
Clc1c(-c2nnco2)sc2ccccc12	-3.1
c1ccc(Cc2n[nH]c(COc3ccc(-n4cnnn4)cc3)n2)cc1	-23.2
N#Cc1ccc(/C=C2\CS(=O)(=O)c3c(F)cccc3C2=O)cc1	63.1*
N#CC1(NC(=O)CSc2nnc(-c3c[nH]c4ccccc34)o2)CCCCC1	-4.3
CCOc1cccc(C2Nc3ccccc3C(=O)N2C2CC2)c1OC (stereo not drawn)	-9.5
O=C(NCCc1ccc(O)c(O)c1)C(F)(F)F	4.4
Cc1ccccc1N=Cc1c(C(F)(F)F)[nH]n(-c2nc3ccccc3s2)c1=O	68.9*
CCN(c1ccccc1)S(=O)(=O)c1ccc(OC)c(NC(=O)C2CCCN(S(C)(=O)=O)C2)c1 (stereo not drawn)	-5.0
Cc1cc2nc3c(=O)[nH]c(=O)nc-3n(CC(O)C(O)C(O)CO)c2cc1C (stereo not drawn)	4.2
CC(C)(C)c1ccc(C(=O)Nc2ccccc2S(C)(=O)=O)cc1	-2.2
CCc1ccccc1-n1ccc2nc(N3CCCCC3)ncc2c1=O	-18.4
